# According to PubChem BioAssay (NCATS):
# Where “and” joins values, the source holds several entries; their conditions need not be identical. Equal values may be shown once. Inconclusive results are not listed. Entries that show only a call come without a potency. Unmarked numbers belong to inactive results. Calls of active or inactive are those of the source. Calls follow the shape of the dose curve; as a rule, active = well fitted curve in the direction sought with a large enough effect; inconclusive = small, poorly fitted or top-dose-only effect, or another doubt; inactive = no such curve, though single readings can be large; an effect the other way counts as inactive or inconclusive. Square brackets hold non-standard residues; d marks the D form. Peptide text beside a SMILES is read from it. PhLac = O=C(O)[CH](O)Cc1ccccc1; NMeV = CN[CH](C(=O)O)C(C)C
# How the values were obtained:
# [1] = biological target: Cellular tumor antigen p53 (Homo sapiens) (UniProt P04637); assay: Primary qHTS for small molecule compounds that upregulate eGFP-tagged delta133p53alpha (in N-terminal) cells. (AID 2060322); settings: NCI-H358 eGFP-delta133p53alpha fluorescence, 24 h; activation: hits give high values; also: nearly all actives have a fitted effect of over 75% in size; also: potency is read from the fitted curve at half-maximal effect;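 as to activation: cells pre-induced with doxycycline then dosed without doxycycline; series mostly up to about 56 µM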
# Summary of the method: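 NCI-H358 cells pre-induced 24 h with 10 ng/ml doxycycline for eGFP-delta133p53alpha, plated dox-free and exposed 24 h at 37C to titrated compounds. Fixed, Hoechst-stained; gated GFP peak intensity by laser scanning cytometry, normalized to DMSO (0%) and 57.5 uM 5-azacytidine (100%).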
# [2] = biological target: Aldehyde dehydrogenase, mitochondrial (Homo sapiens) (UniProt P05091); assay: qHTS for Inhibitors of the Aldehyde Dehydrogenase Family (ALDH2) Primary screen (AID 2061308); also: nearly all actives have a fitted effect of over 55% in size
# [3] = biological target: Retinaldehyde dehydrogenase 3 (Homo sapiens) (UniProt P47895); assay: qHTS for Inhibitors of the Aldehyde Dehydrogenase Family (ALDH1A3) Primary screen (AID 2061315)
# Chain of Cellular tumor antigen p53 (Homo sapiens) (P04637 whole entry, looked up): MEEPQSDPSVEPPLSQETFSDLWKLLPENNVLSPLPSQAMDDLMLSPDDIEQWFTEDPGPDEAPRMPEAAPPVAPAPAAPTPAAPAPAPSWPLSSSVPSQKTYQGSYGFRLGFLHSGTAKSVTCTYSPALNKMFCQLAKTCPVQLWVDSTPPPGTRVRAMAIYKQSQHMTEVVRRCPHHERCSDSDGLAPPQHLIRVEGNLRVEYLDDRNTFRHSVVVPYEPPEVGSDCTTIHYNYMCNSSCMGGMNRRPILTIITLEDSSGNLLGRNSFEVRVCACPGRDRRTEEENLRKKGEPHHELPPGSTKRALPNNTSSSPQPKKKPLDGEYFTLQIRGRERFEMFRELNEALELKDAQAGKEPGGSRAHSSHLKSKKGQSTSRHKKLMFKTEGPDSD
Compound,Potency [1],Potency [2],Potency [3],activation [1]
COc1cc(NC(=O)c2cccc(-n3cc(NC(=O)Nc4cccc(C)c4)cn3)c2)cc(OC)c1OC,23.9 µM (active),inactive,inactive,
CC(C)[C@H]1CCC(CO)=C[C@@H]1/C=C(\CO)C(=O)O,,inactive,inactive,-15.3%
CO[C@H]1[C@@H](O)[C@H](O[C@H]2CC[C@@]3(C)C(CCC4C3CC[C@]35COC6(COC(=O)C6)C3CCC45O)C2)O[C@@H](C)[C@@H]1OC1OC(CO)C(OC2OC(CO)C(O)C(O)C2O)C(O)C1O (some centres not stated),,inactive,inactive,6.87%
CCOc1ccc(-n2c(C(C)N(Cc3cccnc3)C(=O)Cc3ccc(F)c(C(F)(F)F)c3)nc3ncccc3c2=O)cc1 (configuration not stated),19 µM (active),inactive,inactive,
CCN(CC)C(=O)c1ccc(Nc2nc(OCC3CCCCC3)c3[nH]cnc3n2)cc1,,inactive,inactive,8.04%
C=C(C)C1CCC2(C(=O)O)CCC3(C(=O)O)C(CCC4C5(C)CCC(O)C(C)(C(=O)O)C5CCC43C)C12 (configuration not stated),,inactive,inactive,-3.82%
CC(=O)OC[C@]12[C@H](OC(C)=O)[C@H](OC(=O)c3ccccc3)[C@@H]3[C@@H](OC(C)=O)[C@]1(OC3(C)C)[C@H](C)C[C@H](OC(C)=O)[C@@H]2OC(=O)c1ccccc1,,inactive,inactive,3.05%
CC1=CC(=O)C2C(C)(C)CC(O)CC2(C)C1CO (configuration not stated),,inactive,inactive,-17.6%
C[C@@H]1CC[C@]2(C(=O)O[C@@H]3O[C@H](CO)[C@@H](O)[C@H](O)[C@H]3O)CC[C@]3(C)C(=CCC4[C@@]5(C)C[C@@H](O)[C@H](O)C(C)(C)C5CC[C@]43C)C2[C@]1(C)O (some centres not stated),,inactive,inactive,-17.6%
CC(C)C(C(=O)N1CCCC1C(=O)O)N(C)C(=O)C(O)Cc1ccccc1 (configuration not stated) (H-[PhLac]-[NMeV]-Pro-OH; configuration not given here),,inactive,inactive,22.3%
CC1(C)CC[C@]2(C(=O)O[C@@H]3O[C@H](CO[C@@H]4O[C@H](CO)[C@@H](O)[C@H](O)[C@H]4O)[C@@H](O)[C@H](O[C@@H]4O[C@H](CO)[C@@H](O)[C@H](O)[C@H]4O)[C@H]3O)[C@H](O)C[C@]3(C)C(=CCC4[C@@]5(C)CC[C@H](O[C@@H]6OC[C@@H](O)[C@H](O)[C@H]6O)[C@@](C)(C(=O)O)C5CC[C@]43C)[C@@H]2C1 (some centres not stated),,inactive,inactive,7.63%
Cc1cn2cc(C(=O)N(C)CCO)cc(NC3CCOc4cccc(C)c43)c2n1 (configuration not stated),,inactive,inactive,-10.3%
CC1CC(=O)[C@]2(O)C(C(=O)OCCc3ccc(O)cc3)=CO[C@@H](O[C@@H]3O[C@H](CO)[C@@H](O)[C@H](O)[C@H]3O)[C@H]12 (some centres not stated),,inactive,inactive,-18.3%
C=CC1(C)C=C2C(O)CC3C(C)(C(=O)O)CCCC3(C)C2CC1 (configuration not stated),,inactive,inactive,8.04%
COc1cc(O)cc(/C=C/c2cccc(O)c2)c1,,inactive,inactive,-8.93%
O=C(Cc1ccccc1)OC[C@H]1O[C@H](O[C@H]2O[C@H](CO)[C@@H](O)[C@H](O)[C@H]2O)[C@H](O)[C@@H](O)[C@@H]1O,,inactive,inactive,-3.05%
NC(=O)c1cnc(NCCc2ccc(O)c(Cl)c2)nc1NCc1ccccc1,9.53 µM (active),inactive,inactive,
COc1cc(-c2cccc(O)c2)cc2c1OCO2,,inactive,inactive,2.68%
NC(=O)c1csc(C2OC(CO)C(O)C2O)n1 (configuration not stated),,inactive,inactive,-7%
CN1CCN(C(c2ccccc2)c2ccccc2)CC1,,inactive,inactive,14.2% and -0.955%
COC(=O)CCC1(C)C(C(C)(C)O)C(O)CC2(C)Oc3c(C)c4c(c(OC)c3CC21)C(=O)OC4 (configuration not stated),,inactive,inactive,-3.82%
NC(=O)Nc1cc(-c2cccc(F)c2)sc1C(=O)NC1CCCNC1 (configuration not stated),19 µM (active),inactive,inactive,
CC(NC(=O)[C@H](Cc1ccccc1)NC(=O)OCc1ccccc1)C(=O)CF (some centres not stated),,inactive,inactive,-5.67%
C=CC(=O)Nc1cc(Nc2nccc(-c3c[nH]c4ccccc34)n2)c(OC)cc1N(C)CCN(C)C,10.7 µM (active),inactive,inactive,
